# Laboratory results taken from PubChem BioAssay AID1347142 (National Center for Advancing Translational Sciences (NCATS), 2019).
# Records with an inconclusive call do not appear. Activity calls are given as the source filed them. Calls follow the shape of the dose curve; as a rule, active = well fitted inhibition curve with a large enough effect; inconclusive = small, poorly fitted or top-dose-only effect; inactive = no such curve, though single readings can be large or run the other way.
# Target: N-terminal Xaa-Pro-Lys N-methyltransferase 1 (Homo sapiens) (UniProt Q9BV86)
# Test: qHTS Assay for Inhibitors of N-terminal methyltransferase 1 (NTMT1): ThioGlo3 Assay Confirmatory Screen, Round 1.
# Details: NTMT1 SAHH-coupled ThioGlo3 fluorescence, 30 min; series mostly up to 56.8 µM; activity change, negative = inhibition: at the top concentration
# Method in brief: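 Human NTMT1 at 125 nM was preincubated 1 min at room temperature with compounds at various concentrations or 1 uM RCC1-6 control. Substrate mix (100 uM SAM, 10 uM SAHH, 15 uM ThioGlo3) was added, and fluorescence (Ex 340/Em 450 nm) was read at start and after 30 min, normalized to background.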
# Also: nearly all actives have a fitted effect of over 80% in size.
# For activity change, negative = inhibition in this document: 0% is about no effect.
# Potency is read from the fitted curve at half-maximal effect.
# Chain of N-terminal Xaa-Pro-Lys N-methyltransferase 1 (Homo sapiens) (Q9BV86 whole entry, looked up): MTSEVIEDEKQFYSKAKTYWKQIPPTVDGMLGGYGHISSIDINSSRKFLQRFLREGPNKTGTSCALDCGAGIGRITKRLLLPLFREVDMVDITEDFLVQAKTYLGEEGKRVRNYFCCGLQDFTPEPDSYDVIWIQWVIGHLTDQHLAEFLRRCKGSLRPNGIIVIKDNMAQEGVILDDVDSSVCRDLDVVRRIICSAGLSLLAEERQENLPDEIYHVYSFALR
Compound,Potency,"activity change, negative = inhibition"
COc1cc2c(NC3CCN(C)CC3)nc(N3CCCN(C)CC3)nc2cc1OCCCCCCN(C)C,24.1 µM (active),–
COc1cc2nc(N3CCN(C)CC3)nc(NC3CC3)c2cc1OC,27.1 µM (active),–
COc1cc2c(NC3CCN(C)CC3)nc(N3CCCCC3)nc2cc1OCCOCCN(C)C,24.1 µM (active),–
CNC(=O)[C@H]1O[C@H](n2cnc3c(NCc4cccc(I)c4)nc(Cl)nc32)[C@@H](O)[C@@H]1O,–,12.8% (inactive)
Nc1ncnc2c1[nH]c(=S)n2C1OC(CO)C(O)C1O (stereo unspecified),17.1 µM (active),–
COc1cc2nc(N3CC[C@H](N(C)C)C3)nc(NC3CC3)c2cc1OC,–,15.8% (inactive)
OC[C@H]1O[C@@H](n2cnc3c(NC4CCCCC4)ncnc32)[C@H](O)[C@@H]1O,–,-3.43% (inactive)
C=C1O[C@@](CO)(n2cnc3c(N)ncnc32)[C@H](O)[C@@H]1O,–,-25.4% (inactive)
COc1cc2nc(N3CCCCC3)nc(NC3CCN(Cc4ccccc4)CC3)c2cc1OC,21.5 µM (active),–
CC(C)(COP(=O)(O)OP(=O)(O)OC[C@H]1O[C@@H](n2cnc3c(N)ncnc32)[C@H](O)[C@@H]1OP(=O)(O)O)[C@H](O)C(=O)NCCC(=O)NCCS,–,49.5% (inactive)
COc1cc2c(NC3CCN(C)CC3)nc(N3CCCN(C)CC3)nc2cc1OCc1ccccc1,19.2 µM (active),–
COc1cc2c(NC3CCN(CC4CCCCC4)CC3)nc(N3CCCN(C)CC3)nc2cc1OCCCN1CCCCC1,21.5 µM (active),–
Nc1ncnc2c1ncn2[C@@H]1O[C@@H](CO)[C@H](O)[C@H]1O,–,-16.7% (inactive)
Nc1ncnc2c1ncn2[C@@H]1O[C@H](CO)C[C@@H]1O,–,14% (inactive)
CNC(=O)[C@H]1O[C@@H](n2cnc3c(NCc4ccc(N)cc4)ncnc32)[C@H](O)[C@@H]1O,–,1.41% (inactive)
Nc1ncnc2c1ncn2C1C[C@H](O)[C@@H](CO)O1 (stereo partly specified),–,-9.06% (inactive)
COc1cc2c(NC3CCN(C(C)C)CC3)nc(N3CCCN(C)CC3)nc2cc1OCCCN1CCCC1,24.1 µM (active),–
CCCC(=O)Nc1ncnc2c1ncn2[C@@H]1O[C@@H]2COP(=O)(O)O[C@H]2[C@H]1OC(=O)CCC,–,16.8% (inactive)

Compound,Potency,"activity change, negative = inhibition"
Nc1nc(Nc2ccccc2)nc2c1ncn2[C@@H]1O[C@@H](CO)[C@H](O)[C@H]1O,–,9.37% (inactive)
Nc1ncnc2c1ncn2[C@@H]1O[C@H](CO)C(O)[C@H]1O (stereo partly specified),1.36 µM (active),–
COc1cc2nc(N3CCCCC3)nc(NC(C)C)c2cc1OC,24.1 µM (active),–
COc1cc2c(NC3CCN(C(C)C)CC3)nc(N3CCCN(C(C)C)CC3)nc2cc1OCCCN1CCCC1,27.1 µM (active),–
Nc1ncnc2c1ncn2[C@@H]1O[C@H](COP(=O)(O)OP(=O)(O)OP(=O)(O)OP(=O)(O)OC[C@@H]2O[C@H](n3cnc4c(N)ncnc43)[C@@H](O)C2O)C(O)[C@H]1O (stereo partly specified),–,15.1% (inactive)
COc1cc2nc(N3CCN(C)CC3)nc(NC3CCN(Cc4ccccc4)CC3)c2cc1OC,24.1 µM (active),–
Nc1nc(=S)c2ncn([C@@H]3O[C@H](CO)[C@@H](O)[C@H]3O)c2[nH]1,18.8 µM (active),–
CCCCC#Cc1nc(NC)c2ncn([C@@H]3O[C@@H](CO)[C@H](O)[C@H]3O)c2n1,–,16.7% (inactive)
C[C@H](Cc1ccccc1)Nc1ncnc2c1ncn2[C@@H]1O[C@H](CO)C(O)[C@H]1O (stereo partly specified),–,19.6% (inactive)
COc1cc2nc(N3CCN(C)CC3)nc(NCCC3CC3)c2cc1OC,24.1 µM (active),–
COc1cc2c(NC3CCN(C)CC3)nc(N3CCCN(C)CC3)nc2cc1OCCCCN(C)C,24.1 µM (active),–
CCN(CC)c1nc(NC2CCN(C)CC2)c2cc(OC)c(OC)cc2n1,27.1 µM (active),–
COc1cc2c(NC3CCN(C)CC3)nc(N3CCCN(C)CC3)nc2cc1OCCOCCN(C)C,24.1 µM (active),–
CSc1nc(N)c2ncn([C@@H]3O[C@H](COP(=O)(O)OP(=O)(O)OP(=O)(O)O)[C@@H](O)[C@H]3O)c2n1,–,3.39% (inactive)
COc1cc2c(NC3CCN(C(C)C)CC3)nc(N3CCCN(C(C)C)CC3)nc2cc1OCCCN1CCCCC1,24.1 µM (active),–
C[S+](CCC(N)C(=O)O)CC1O[C@@H](n2cnc3c(N)ncnc32)C(O)C1O (stereo partly specified),–,544% (inactive)
COc1cc2c(NC3CCN(CC4CCCCC4)CC3)nc(N3CCCCC3)nc2cc1OCCCN1CCCCC1,17.1 µM (active),–
CC(C)N(CCCNC(=O)Nc1ccc(C(C)(C)C)cc1)C[C@H]1O[C@@H](n2cc(Br)c3c(N)ncnc32)[C@H](O)[C@@H]1O,–,-1.9% (inactive)
